Source: PubChem BioAssay AID1159580 (chemical genetic matrix, 2015)
About 2,000 (36%) of roughly 5,500 compounds were called active. Inconclusive results (about 18%) are left out. Cut-off read from the data, not from the text of the source: active = normalized growth mostly below about 0.91 (no sharp cut-off); inconclusive = no clear call, values can overlap the other calls; inactive = mostly above about 0.92. This is one part of the list.

Test: chemical genetic growth profiling, strain panel (AID 1159580);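 note: tested at 20 µM; growth read once vehicle control cultures reached saturation at 30 °C; 1 = growth at the plate median or of vehicle wells; lower values mean less growth of the strain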
Details: S. cerevisiae deletion strains, growth OD

Measured: normalized growth

Nc1ccn([C@H]2CC[C@@H](CO)O2)c(=O)n1
inactive: locus YAL013W, strain DEP1, stronger effect = lower value 1.01 | locus YAL040C, strain CLN3, stronger effect = lower value 1.01 | locus YCL061C, strain MRC1 (second series), stronger effect = lower value 0.988 | locus YDR150W, strain NUM1, stronger effect = lower value 0.994 | locus YDR363W, strain ESC2, stronger effect = lower value 1.01 | locus YER002W, strain NOP16, stronger effect = lower value 0.987 | locus YGR078C, strain PAC10, stronger effect = lower value 0.989 | locus YMR307W, strain GAS1, stronger effect = lower value 0.993 | locus YNL153C, strain GIM3, stronger effect = lower value 1.04 | locus YNL175C, strain NOP13, stronger effect = lower value 1 | locus YNL197C, strain WHI3, stronger effect = lower value 1 | locus YNL224C, strain SQS1, stronger effect = lower value 0.997 | locus YOR083W, strain WHI5 (second series), stronger effect = lower value 1.01
